Experimental data: PubChem BioAssay AID1272365 (Small Molecule Screening Facility, UW Madison, 2018)
Values joined by “and” are separate entries in the source; they are usually repeats but may differ in a detail not shown here. Equal values may be shown once. The whole screen tested about 430,000 compounds, of which about 2,600 (0.6%) were called active. This is one part of a sample in which actives are shown more often than they occur. Cut-off read from the data, not from the text of the source: active = inhibition mostly above about 37% (no sharp cut-off); inactive = mostly below about 20%.

System: PriA–SSB C-terminal tail interaction (Klebsiella pneumoniae)
Test: inhibitors of Klebsiella pneumoniae PriA binding to SSB C-terminal tail, primary screen, biochemical, AlphaScreen (AID 1272365);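 note: plate controls were negative control peptide for no effect and reference peptide for full effect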
Settings: AlphaScreen SSBct-PriA binding, biotinylated peptide; at 33 µM, stronger effect = higher value

Row | SMILES | inhibition
1 | COc1ccc(CCC(=O)N2CCC(Oc3cc(C)oc(=O)c3)C2)cc1Br (stereo not given) | 4% (inactive)
2 | Fc1cc(Br)ccc1NC(=S)Nc1cccnc1 | -8.39% (inactive)
3 | O=C(COC(=O)c1cccc(I)c1)c1ccc([N+](=O)[O-])cc1 | 38% (active)
4 | Brc1ccc(-c2nn[nH]n2)cc1 | -6.63% (inactive)
5 | NS(=O)(=O)c1ccc(NC(=O)c2cn(Cc3cccc(F)c3)nc2OCc2cccc(F)c2)cc1 | -16% (inactive)
6 | CCCN1C(=O)C(C)(C)COc2ccc(N)cc21 | 32% (inactive)
7 | CN1C(=O)C(C)(C)COc2ccc(NC(=O)c3ccc(Cl)cc3)cc21 | 18% (inactive)
8 | O=C(Cc1ccc(F)cc1)NCCn1nc(C(F)(F)F)c2c1CCCC2 | 10% (inactive)
9 | CC(=O)Nc1ccc(S(=O)(=O)N2CCN(S(=O)(=O)c3ccc(C)cc3)CC2)cc1 | -19% (inactive)
10 | CCN(CC)CCOc1ccc2c(c1)C(=NNC(=O)c1ccccn1)c1cc(OCCN(CC)CC)ccc1-2 | 42.9% (active)
11 | COc1ccc(OC)c2sc(N(CCCN3CCOCC3)C(=O)c3cc(C)no3)nc12 | 3% (inactive)
12 | Cc1oc(-c2ccc(Cl)cc2)cc1C(=O)Nc1ccc(S(N)(=O)=O)cc1 | -10% (inactive)
13 | O=C(COc1ccc(Cl)cc1Cl)Nc1nnc(C2CCCO2)o1 (stereo not given) | 63% (active)
14 | Cc1cc(NC(=O)COC(=O)COc2ccc(Cl)cc2C)c([N+](=O)[O-])cc1C | 10.3% (inactive)
15 | O=C(c1ccc(F)cc1)c1cn(Cc2ccc(F)cc2)c2cc3c(cc2c1=O)OCCO3 | 115% (active)
16 | Cn1cc(NC(=O)N2CCc3ccccc3C2)c2ccccc21 | -3% (inactive)
17 | CN(C)c1ccc(C=NN=C2NC(=O)/C(=C/c3ccc([N+](=O)[O-])cc3)S2)cc1 | -15.2% (inactive)
18 | CCCN1CCCc2cc(CCNC(=O)c3ccco3)ccc21 | 56% (active)
19 | CN(C)CCCN(C(=O)c1ccc(S(=O)(=O)N2CCCc3ccccc32)cc1)c1nc2ccc(F)cc2s1 | 42% (active)
20 | COc1ccc(F)cc1S(=O)(=O)Nc1ccc2c(c1)CCCN2S(=O)(=O)c1ccccc1 | 1% (inactive)
21 | CC1(C)N=C(SCC(=O)Nc2ccc(Br)cc2)C(c2ccccc2)=N1 | -5% (inactive)
22 | Cc1ccc(/C=C/S(=O)(=O)N2CC(S(=O)(=O)c3ccc(F)cc3)C2)cc1 | -9% (inactive)
23 | O=C(NCCN1CCOC(c2ccccc2)C1)C1CC1 (stereo not given) | -7% (inactive)
24 | CC1Nc2ncnn2C(c2ccccc2)C1C(=O)Nc1ccccc1 (stereo not given) | -3% (inactive)
25 | Brc1cccc(-c2nnc3n2CCC3)c1 | -16.1% (inactive)

Row | SMILES | inhibition
26 | COc1ccc(CCC(=O)NCCCn2nc(-c3ccccc3)ccc2=O)cc1 | 2% (inactive)
27 | COc1ccc(OC)c(Nc2nc(CC(=O)N3CCc4ccccc43)cs2)c1 | 12% (inactive)
28 | CCOc1ccc2nc(N(CCN(C)C)C(=O)c3ccc(S(=O)(=O)N4CCC(C)CC4)cc3)sc2c1 | 29% (inactive)
29 | O=C(NNC(=O)c1ccccc1[N+](=O)[O-])Nc1ccccc1C(F)(F)F | -2.15% (inactive)
30 | O=CN1CCN(C(=O)c2ccc(Br)o2)CC1 | -5.54% (inactive)
31 | Cn1cc(C(=O)NCC2(c3ccsc3)CCCC2)nn1 | -24% (inactive)
32 | COc1cccc2cc(C(=O)Nc3ccc4nc(N5CCN(C)CC5)sc4c3)oc12 | -6% (active)
33 | COCCCNC(=O)C(=O)Nc1ccc(Cl)cn1 | -18% (inactive)
34 | O=C(NCC(O)(c1ccccc1)C(F)(F)F)C(=O)Nc1ccccc1 (stereo not given) | -3% (inactive)
35 | COc1ccc(OC)c(C(=O)Nc2nnc(Cc3ccc(Cl)s3)o2)c1 | -12% (inactive)
36 | O=S(=O)(Cc1ccccc1)N1CCN(c2cc(-n3cccc3)ncn2)CC1 | 6% (inactive)
37 | Cc1cc(OCC(=O)NCCc2ccccc2)ccc1C(C)C | -16% (inactive) and -56% (inactive)
38 | O=C(CSc1ccc(-c2cccnc2)nn1)NCCc1ccccc1 | -2% (inactive)
39 | Cc1c(S(=O)(=O)CCNC(=O)NCc2cccs2)c2ccccc2n1C | -1% (inactive)
40 | COc1ccc(N2CCN(C(=S)Nc3ccc(C(C)=O)cc3)CC2)cc1 | 5% (inactive)
41 | Cc1cc(C)n(-c2nc(N)cc(=O)[nH]2)n1 | 73% (active)
42 | Cc1ccc(NC(=O)C(=O)NC[C@](C)(O)c2cccs2)cc1C | -4% (inactive)
43 | Cc1ccccc1OCC(=O)NCCCS(=O)(=O)N1CCc2ccccc2C1 | -9% (inactive)
44 | O=C(CSc1ncc(-c2ccccc2)n1-c1ccc(F)cc1)N1CCCC1 | 43% (active)
45 | Cc1ccc2c(Cl)c(C(=O)NCCCn3ccnc3)sc2c1 | 9.4% (inactive)
46 | COc1cccc2c1C(=O)c1c(O)c3c(c(O)c1C2=O)CC(O)(C(C)=NNC(=O)c1ccc(Cl)c(Cl)c1)CC3OC1CC(N)C(O)C(C)O1 (stereo not given) | 57.5% (active)
47 | CCOC(=O)N1CCN(C(=O)Cn2nc(C(F)(F)F)n(C)c2=O)CC1 | 2% (inactive)
48 | CN(C)CCN(C(=O)c1cc2cc([N+](=O)[O-])ccc2s1)c1nc2cc3c(cc2s1)OCO3 | 28% (inactive)
49 | CN1CCC(=O)N([C@H](CO)Cc2ccccc2)CC1 | -2.41% (inactive)
50 | CC1CCN(c2oc(-c3ccccc3F)nc2C#N)CC1 | 42.8% (active)

Row | SMILES | inhibition
51 | CCCCCCCCn1c(NS(=O)(=O)c2ccc(Cl)cc2)c(S(=O)(=O)c2ccccc2)c2nc3ccccc3nc21 | 49.6% (inactive)
52 | COc1ncc(NC(=O)Nc2ccc(C)c(Cl)c2)c(N(C)C)n1 | 10% (inactive)
53 | Cc1ccc(NC2=NC(c3ccccc3)n3c(nc(C)cc3=O)N2)cc1 (stereo not given) | -5.57% (inactive)
54 | CC(=O)Nc1ccc(C(=O)N2CCc3nc4ccc(Cl)cn4c(=O)c3C2)cc1 | -7% (inactive)
55 | COc1ccc(-c2nc3n(c2Br)CCC3)cc1 | 18.6% (inactive)
56 | CC1=NN(CCN2CCN(c3ccc(F)cc3)CC2)c2nc3c(c(=O)n(C)c(=O)n3C)n2C1 | 6% (inactive) and -7% (inactive)
57 | O=C(c1ccccc1)c1ccccc1C(=O)N1CCC(Oc2ncccc2Cl)CC1 | 6% (inactive)
58 | CCn1nccc1C(=O)Nc1ccc(-c2nc3ccccc3o2)cc1 | 83% (active)
59 | CCOc1ccc2nc(N(CCN(C)C)C(=O)c3ccc4ccccc4c3)sc2c1 | 14.2% (inactive) and 45% (active)
60 | COc1cc2nc(N(CCN(C)C)C(=O)c3ccc(S(=O)(=O)N(C)Cc4ccccc4)cc3)sc2cc1OC | 24% (inactive)
61 | Cc1nc2nc(COc3ccccc3)[nH]n2c(=O)c1C | -10.1% (inactive)
62 | N#Cc1nc(-c2ccco2)oc1N1CCN(C(=O)c2ccccc2F)CC1 | 9% (inactive)
63 | O=[N+]([O-])c1ccc(C=NN2CCN(c3ccc(Cl)cc3)CC2)cc1 | -20.9% (inactive)
64 | Cc1ccc2c(c1)C1CN(C)CCC1N2C(=O)c1ccccc1NS(=O)(=O)c1ccc(F)cc1C (stereo not given) | -3.86% (inactive)
65 | CSc1ccccc1NC(=O)C(=O)NC[C@]1(O)CCc2ccccc2C1 | -6% (inactive)
66 | CN(C)CC#CCNC(=O)c1c(F)cccc1Cl | -2% (inactive)
67 | CCOc1ccc(C(=O)NCCNC(=O)c2ccc(NC(C)=O)cc2)cc1OCC | -15% (inactive)
68 | COC(=O)c1c(NC(=O)c2cc(C)no2)sc2c1CCCC2 | 0% (inactive)
69 | O=C(c1cc(-c2cccs2)on1)N1CCC[C@H](Cc2nc(-c3ccsc3)no2)C1 | 3% (inactive)
70 | Cc1ccc2c(c1)C1CN(C)CCC1N2S(=O)(=O)c1cccc(F)c1 (stereo not given) | 39.2% (active)
71 | CCCOc1ccc(-c2nc(C#N)c(N3CCCCC3)o2)cc1 | 90% (active)
72 | CC(C)C1Nc2ccccc2C(=O)N1CC(=O)Nc1nc(-c2ccccn2)cs1 (stereo not given) | 94.5% (active)
73 | Cc1cc(C(=O)NCC2CCCN2c2ccccc2)no1 (stereo not given) | 0% (inactive)
74 | O=C(Nc1nnc(C2CCCO2)o1)c1sc2ccccc2c1Cl (stereo not given) | 34% (inactive)
75 | CC(C)c1nnc(NC(=O)/C=C/c2cccs2)s1 | -6% (inactive)

Row | SMILES | inhibition
76 | Oc1ccc(CN2CCCCCC2)c2cccnc12 | 124% (active)
77 | O=S(=O)(NCc1cc(C2CC2)n(C2CCCC2)n1)c1ccc(Br)s1 | -11% (inactive)
78 | COc1ccc(C(=O)CC(SCCO)c2ccc(F)cc2)cc1OC (stereo not given) | -1% (inactive)
79 | C/C(=N/N=C1/NC(=O)CS1)c1ccccc1 | -2% (inactive)
80 | Cc1cc(SCC(=O)N2CCCc3ccccc32)n2ncc(-c3ccccc3)c2n1 | -7% (inactive)
81 | COc1ccc(C(=O)C=C(C)NCc2ccc3c(c2)OCO3)cc1 | 12.8% (inactive)
82 | CCCCOC(=O)NCN1C(=O)C2C3C=CC(C3)C2C1=O (stereo not given) | 9.26% (inactive)
83 | O=C(NCCCc1ccccc1)C(=O)NCC1OCCN1S(=O)(=O)c1ccccc1 (stereo not given) | -3.21% (inactive)
84 | Cc1cc(NC(=O)CSc2nnc(CNC(=O)c3cccs3)o2)no1 | -5% (inactive)
85 | CCOC(=O)CSc1ncc(-c2ccc(OC)cc2)n1-c1ccccc1C | 53% (active)
86 | Cc1ccc(OCc2ccc(-c3nc(C#N)c(N4CCCCCC4)o3)o2)cc1 | 39.5% (inactive)
87 | O=C(CNc1ccc2ccccc2c1)NN=Cc1ccc(C(=O)O)cc1 | 13.8% (inactive)
88 | COc1ccc(-c2cnc(SCC(=O)Nc3nccs3)n2-c2cccc(Cl)c2)cc1 | -6% (inactive)
89 | c1ccc(-c2cn3c(n2)CCc2ccc4cccnc4c2-3)cc1 | 39.4% (active)
90 | CON=Cc1ccc(N2CCOCC2)c([N+](=O)[O-])c1 | -5.72% (inactive)
91 | CCOC(=O)c1ccccc1NC(=O)Cn1cnc2c(cnn2-c2ccc(C)cc2C)c1=O | 20% (inactive)
92 | O=C(CSc1ccccc1)Nc1nc(-c2ccccn2)cs1 | -20% (inactive)
93 | Cn1nc(CNS(=O)(=O)C2CC2)cc1-c1ccco1 | -8% (inactive)
94 | Cc1cc(NC(=O)CSc2nnc(-c3ccc(Cl)s3)o2)no1 | 43.9% (active) and 1% (inactive)
95 | COc1ccc(-c2ccc(CCC(=O)O)n2NC(=O)c2ccc(C(C)(C)C)cc2)cc1 | -5.78% (inactive)
96 | O=C(Nc1nc2c(s1)CN(Cc1ccccc1)CC2)c1cc(Cl)sc1Cl | 23% (inactive)
97 | COc1ccccc1NC(=O)CC(C)=NNC(=O)c1ccccn1 | -3.2% (inactive)
98 | CSc1ccccc1NC(=O)C(=O)NCCC(O)c1ccc2c(c1)OCO2 (stereo not given) | 13% (inactive)
99 | CC1CCN(c2nc(-c3ccccn3)nc3ccccc23)CC1 | 102% (active)
100 | Cc1ccc(OCC(=O)Oc2ccccc2[N+](=O)[O-])cc1 | -0.19% (inactive)
